High-throughput results as filed in PubChem BioAssay.
AID504770 = growth inhibition of E. coli YBA685, primary screen, V. cholerae RctB inhibitors; E. coli YBA685 rctB-dependent plasmid, OD600 growth, 3 h; hits give low values; z-score (test concentration not listed); 130,000 compounds, 0.27% hits; in the data active = z-score below about -2, passing the limit was not always enough
MbtI inh = MbtI salicylate synthase inhibitors, primary screen, biochemical, fluorescence intensity. inhibition, % (no concentration beside the values). AID 493033, 2011. purified MbtI enzyme, fluorescence intensity read-out. 100,000 compounds, 0.89% hits. P9WFX0; in the data active = inhibition mostly above about 56%, no sharp cut-off; inactive = mostly below about 77%
Target sequence (P9WFX0 whole entry, looked up): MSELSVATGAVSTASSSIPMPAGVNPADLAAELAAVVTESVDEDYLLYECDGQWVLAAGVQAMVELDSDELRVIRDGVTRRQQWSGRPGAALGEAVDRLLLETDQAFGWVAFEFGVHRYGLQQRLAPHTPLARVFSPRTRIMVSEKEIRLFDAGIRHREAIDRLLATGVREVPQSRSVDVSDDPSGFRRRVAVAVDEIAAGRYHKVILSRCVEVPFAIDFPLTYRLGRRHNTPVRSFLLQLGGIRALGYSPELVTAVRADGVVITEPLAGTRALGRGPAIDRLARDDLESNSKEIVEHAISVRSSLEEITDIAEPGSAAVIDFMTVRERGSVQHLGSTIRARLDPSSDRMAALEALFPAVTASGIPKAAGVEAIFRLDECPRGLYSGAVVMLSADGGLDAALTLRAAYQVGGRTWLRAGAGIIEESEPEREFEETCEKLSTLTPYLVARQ
MenB inh = M. tuberculosis MenB inhibitors, primary screen, biochemical, absorbance. 1,4-dihydroxy-2-naphthoyl-CoA synthase (Mycobacterium tuberculosis (strain ATCC 25618 / …. MenB enzyme assay, absorbance read-out. inhibition, % (concentration not given with the values). 100,000 compounds, 0.43% hits. AID 540299, 2011; in the data active = inhibition above about 21%, passing the limit was not always enough
Polio RdRp inh = poliovirus RdRp elongation inhibitors, primary screen, biochemical, fluorescence polarization, total intensity. 150,000 compounds, 0.66% hits. % elongation, % (compound at 16.7 µg/mL). poliovirus polymerase elongation; hits give low values; in the data active = % elongation below about 90%
Numbers stand for hits; - = inactive; . = no result given. Hits are enriched below; roughly 1.5% of the tested compounds scored in any of these assays.

SMILES	AID504770	MbtI inh	MenB inh	Polio RdRp inh
CC(=O)Oc1ccc(-c2ccc(C(=O)O)cc2)cc1C	-	-	.	-
CC12CCC(=O)N1C(C(=O)O)Cc1c2[nH]c2ccccc12 (stereo not given)	-	-	-	85
O=C(OCn1nnc2ccccc2c1=O)C1CCCCC1	-	-	-	-
CC1CC(C)CN(CCC(=O)Nc2ccccc2F)C1 (stereo not given)	-	-	-	-
CC(C)(/C=N/N(Cc1ccccc1)c1ccccc1)CO	-	-	-	-
Cn1c(SC/C(O)=C(\C#N)c2nc3ccccc3[nH]2)nc2ccccc21	-	-	-	-
Nn1c(SCCOc2ccccc2)nnc1-c1ccccc1	-	-	-	79
Oc1[nH]c2ccc(Br)cc2c1N=NC(=S)NCC1CCCO1 (stereo not given)	-	-	-	90
CN(CC(=O)NC1(C#N)CCCC1)Cc1cccc(F)c1	-	-	-	-
O=C(NCCN1CCCc2ccccc21)Nc1cccc2c1CCCC2	-	-	-	-
Cc1cccc(NC(=O)CSc2nnc(C)c(=O)[nH]2)c1	.	.	.	-
COc1ccc(NC(=O)CCc2nc3cc(S(=O)(=O)N4CCCCC4)ccc3n2C)cn1	-	95	-	-
CC1(C)Cc2c(C#N)c(N)sc(=S)c2CO1	-	-	-	-
CCOC(=O)c1ccsc1NC(=O)CSc1ccccc1	-	-	-	-
O=C(Oc1ccccc1OC(=O)c1ccccc1)c1ccccc1	-	-	-	-
CCOc1cc(OCC)c(/C=N/O)c(OCC)c1	-	.	.	.
Cc1ccc(NC(=S)C(C#N)C(N)=O)cc1Cl (stereo not given)	-	74	-	-
N#CCC(=O)c1ccccc1	-	-	.	-
Cc1sc2c(c1C)CSC(C(=O)O)=C2	-	98	-	-
CC(C)(C)OC(=O)N1CCN(C2CC(=O)N(c3ccccc3)C2=O)CC1 (stereo not given)	-	-	-	-
CC1OS(=O)OC1(c1ccccc1)c1ccccc1 (stereo not given)	-	.	-	89
Cc1cc(=O)oc2cc(OCC(=O)NCc3ccc(Cl)cc3)ccc12	-	-	.	-
CCc1ccc(N2C(=O)CC(Sc3nnc(N)s3)C2=O)cc1 (stereo not given)	-	100.8	-	-
CC1(C)CC(=O)C(C2(O)C(=O)NC(=O)NC2=O)=C(O)C1	-	-	-	56
Cc1cccc(C)c1OCc1nc2c3cnn(-c4ccccc4F)c3ncn2n1	.	.	.	75
SMILES	AID504770	MbtI inh	MenB inh	Polio RdRp inh
CC1=NN(c2nc3ccccc3[nH]2)C(=O)C1Cc1ccccc1 (stereo not given)	-	76	-	-
CC1=C(c2ccc(F)cc2)S(=O)(=O)N=C1Nc1ccc(C)cn1	-	-	-	-
CCCN(CCC)CCNC(=O)c1cc2c(-c3ccc(Cl)cc3)nn(C)c2s1	.	.	.	-
COc1cccc(C2=C(C(C)=O)Sc3nncn3N2C(C)=O)c1	.	.	.	87.0
O=c1oc2c(o1)=C(c1ccccc1)S(=O)(=O)C=2c1ccccc1	-	58	-	-
S=C(c1cccc(OCc2ccccc2)c1)N1CCCCC1	-	73	-	-
CC(=O)OCCNc1nc(-c2ccccc2)nc2ccccc12	-	.	.	.
Cc1c(C(=O)Nc2ccncc2)oc2ccccc12	-	-	38.4	-
COc1ccc(-c2nn(C)c3sc(C(=O)NCCN(C)C)cc23)cc1OC	.	.	.	60
Nc1nonc1C(=O)NCCN=Cc1ccccc1O	-	-	-	-
CCOC(=O)c1c(NC(=O)c2noc3c2CC(C(C)(C)C)CC3)sc2c1CCCC2 (stereo not given)	.	.	.	76
C1=CCC2NC(C1)Cc1ccccc12 (stereo not given)	-	-	29	-
CC1CCCN(C(=O)COC(=O)c2ccc(N(C)C)cc2)C1 (stereo not given)	-	-	-	-
COC(=O)c1c(NC(=S)Nn2cnnc2)sc2c1CCC(C)C2 (stereo not given)	-	85	-	-
CC1CCN(CCCNC(=O)c2cn(C)c3ccc(S(=O)(=O)N(C)C4CCCCC4)cc3c2=O)CC1	.	.	.	-
Fc1ccc(COC(CN2CCCCC2)CN2CCCCC2)cc1	-	-	-	-
Cc1ccccc1-c1ocnc1C(=O)Nc1cccnc1	-	-	30	-
Cc1nn(-c2ccccc2Cl)c2nc(-c3ccco3)cc(C(=O)NN)c12	-	-	-	88
Nn1c(Cc2ccccc2)nc2sc3c(c2c1=O)CCCC3	-	-	-	-
NC(=O)c1c(NC(=O)c2noc3c2CCCC3)sc2c1CCCC2	.	.	.	69
CCCCCOc1ccc(C(=O)CCN2CCOCC2)cc1	-	92	-	-
CCCCC(CC)C(=O)Nc1nnc(C(C)C)s1 (stereo not given)	-	70	-	-
CCN1CCC2(CC1)N=C(c1ccccc1)C(=S)N2	-	77.4	-	-
S=C(Cc1ccc2c(c1)OCCO2)N1CCOCC1	-	92	-	83
Cc1ccc(NC(=O)Sc2ccc(Cl)cc2)cc1	-	57	-	-
SMILES	AID504770	MbtI inh	MenB inh	Polio RdRp inh
O=C(CCS(=O)(=O)c1ccccc1)N(Cc1ccccn1)c1nc2ccccc2s1	-	71.0	-	-
CC(C)n1c2ccccc2c2n[nH]c(=S)nc21	-	-	-	-
Cc1ccc(S(=O)(=O)N2CCc3ccccc3C2CC(=O)OCC(N)=O)cc1 (stereo not given)	-	-	-	-
CC(Oc1ccccc1)C(=O)NCCn1ccc2ccccc21 (stereo not given)	-	.	.	.
Cc1ccc(C(=O)CSC#N)o1	-3.1	.	-	-
CCOC(=O)Nc1nc2c(Cl)cccc2s1	-	.	-	-
Cn1c(=O)[nH]c2nnc(-c3ccccn3)nc2c1=O	-	-	-	89
N#Cc1c(N)cc(N)nc1SCc1ccc(Cl)c(Cl)c1	-	-	-	-
Cc1c(C(=O)N2CCCC2)oc2c1-c1nn(CC(=O)NCCCOC(C)C)cc1CC2	.	.	.	47.0
CCNc1nc(NCC)n2c(SCC(=O)Nc3ccc(CC)cc3)nnc2n1	-	86.8	-	-
Cc1cc(C)n(N)c(=O)c1C#N	-	-	-	-
C=CCn1c(C(C)Oc2ccc(Cl)cc2Cl)n[nH]c1=S (stereo not given)	-	-	-	-
COCCN1C(=O)CS/C1=C(/C#N)C(=O)NCCc1ccccc1	-	-	-	-
CC1(C)OC(=O)C(=Cc2ccc(C#N)cc2)C(=O)O1	-	-	-	-
CCOc1ccc(-n2c(N)c(C(=O)N3CCN(C)CC3)sc2=S)cc1	-	-	-	-
OC(COc1ccc2cc(Br)ccc2c1)Cn1cccn1 (stereo not given)	-	.	28	-
O=C(OCc1cc(=O)oc2cc(O)ccc12)c1nc(Cl)ccc1Cl	-	-	-	88.0
COc1ccc(C2C(C#N)=C(N)Oc3c2ccc2cccnc32)cc1 (stereo not given)	-	-	33	-
C=CCn1c(-c2ccncc2)n[nH]c1=S	-	70	-	-
COc1ccc(/C=c2\sc3ncnn3c2=O)cc1	-	-	-	89.0
CC(C)C(=O)Nc1nnc(-c2ccccc2)s1	-	.	-	87
Cc1cc(C)c(O)c(N)c1	-	101	-	-
O=c1[nH]c(CN2CCNCC2)nc2ccccc12	-	-	-	-
C=CCN1C(=O)NC(=O)/C(=C/C=C/c2ccccc2)C1=O	-	-	-	-
